From ChEMBL document CHEMBL3433997, “St. Jude Leishmania screening dataset” (2016)

Columns and labels:
Format in all cases: functional
[1] = target: Solute carrier family 2, facilitated glucose transporter member 1 (Homo sapiens) (UniProt P11166); experiment: ST_JUDE_LEISH: Cytotoxicity at 2uM final concentration against transgenic Leishmania Mexicana promastigotes LmGLUT1 that are glucose transport deficient and complemented with the human glucose transporter GLUT1. Activity is measured by DNA content using SYBR green in vitro
[2] = target: Hexose transporter 1 (Plasmodium falciparum) (UniProt O97467); experiment: ST_JUDE_LEISH: Cytotoxicity at 2uM final concentration against transgenic Leishmania Mexicana promastigotes LmPfHT that are glucose transport deficient and complemented with the Plasmodium falciparum hexose transporter. Activity is measured by DNA content using SYBR green in vitro
[3] = target: Glucose transporter (Leishmania mexicana) (UniProt O61059); experiment: ST_JUDE_LEISH: Cytotoxicity at 2uM final concentration against transgenic Leishmania Mexicana promastigotes LmGT2 that are glucose transport deficient and complemented with the L. Mexicana glucose transporter 2. Activity is measured by DNA content using SYBR green in vitro

Chain of Solute carrier family 2, facilitated glucose transporter member 1 (Homo sapiens) (P11166 whole entry): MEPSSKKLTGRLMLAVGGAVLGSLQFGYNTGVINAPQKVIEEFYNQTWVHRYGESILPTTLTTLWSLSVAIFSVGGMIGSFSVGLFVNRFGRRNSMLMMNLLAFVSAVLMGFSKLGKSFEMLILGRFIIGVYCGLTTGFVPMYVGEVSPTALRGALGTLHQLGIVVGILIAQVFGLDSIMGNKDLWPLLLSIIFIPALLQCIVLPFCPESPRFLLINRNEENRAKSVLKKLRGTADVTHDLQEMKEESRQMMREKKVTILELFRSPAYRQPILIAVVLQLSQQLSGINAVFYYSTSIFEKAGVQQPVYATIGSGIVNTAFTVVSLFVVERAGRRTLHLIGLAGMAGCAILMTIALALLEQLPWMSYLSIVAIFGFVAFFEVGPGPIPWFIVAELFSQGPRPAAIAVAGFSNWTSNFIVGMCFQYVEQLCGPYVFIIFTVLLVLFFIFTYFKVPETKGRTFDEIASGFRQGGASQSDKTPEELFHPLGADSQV

Structure (SMILES) | inhibition [1] | inhibition [2] | inhibition [3]
O=C(/C=C/c1ccc(Cl)c(Cl)c1)N1CCC(CCN2CCC(c3c[nH]c4cnccc34)CC2)CC1 | 16% | 11.9% | 5.81%
O=S(=O)(NCCN1CCCC1)c1cccc(-c2ccc(CNCc3ccc(F)cc3)cc2)c1 | 7.08% | 3.37% | 4.19%
NC1CCN(Cc2cccc(-c3ccc(-c4nc5cc(C(F)(F)F)ccc5[nH]4)cc3)c2)C1 (stereo not drawn) | 0.52% | 5.22% | 2.71%
O=C(NCCCN1CCCCC1)c1ccc(Nc2nccc(Nc3ccc(Oc4ccccc4)cc3)n2)cc1 | 10.4% | 8.47% | 7.37%
CN(C)CC1CCCN1Cc1ccccc1-c1cnn(C)c(=O)c1Oc1ccc(F)cc1 (stereo not drawn) | 5.23% | 4.08% | 4.45%
CC(=O)N1CCC(C(=O)Nc2ccc(-c3cccc(-c4nc5cc(C(F)(F)F)ccc5[nH]4)c3)cc2)CC1 | 0.57% | 3.33% | 1.24%
Cc1ccc(C(=O)Nc2ccc(OC3CCN(CCC(C)C)C3)c(Cl)c2)cc1 (stereo not drawn) | 3.79% | 4.8% | 3.43%
CC(C)(CNCc1cc(Cl)cc(Cl)c1)c1nc(-c2ccnc(N)n2)c(-c2ccc(Cl)c(O)c2)[nH]1 | -0.09% | 0.95% | 2.11%
Cc1nn(-c2ccc(Cl)cc2)c2[nH]c(CN3CCN(c4cccc(Cl)c4)CC3)cc(=O)c12 | 20.2% | 21% | 17%
O=C(NCC1CCC(C(=O)NCCc2ccc(Cl)c(Cl)c2)CC1)c1ccc(O)c(-c2ccc(Cl)c(Cl)c2)c1 (stereo not drawn) | -0.17% | 0.8% | 1.89%
COc1ccc(Cl)cc1NC(=O)C(C)Nc1ccc(-c2ccccc2)cc1 (stereo not drawn) | 2.84% | 2.75% | 5.12%
COc1ccc(C(=O)N2CCC(CN3CCOC(c4ccccc4)(c4ccccc4)C3)CC2)cc1 | 0.77% | 2.13% | 2.45%
COc1cc(-c2cc3cc(Cl)c(Cl)cc3[nH]2)ccc1C(=O)NCCC1CCCN1C (stereo not drawn) | -0.78% | -0.94% | -1.26%
CN1CCN(CCCN(Cc2csc(-c3ccc(CNCc4ccccc4)cc3)n2)C(=O)Nc2cccc(Cl)c2)CC1 | 1.91% | -0.25% | 2.48%
COc1cc(C(C)C)ccc1C1CCN(CCCCNC(=O)c2ccc(NC(=O)c3ccc(Cl)cc3)cc2)CC1 | 4.4% | 6.6% | 3.65%
C=CCn1c(=N)c(C(=O)NCc2ccc(F)cc2)cc2c(=O)n3cccc(C)c3nc21 | 3.56% | 3.45% | 2.22%
